PubChem BioAssay AID2013 (Sanford-Burnham Center for Chemical Genomics, 2009)
The campaign covered roughly 290,000 compounds. About 370 (0.13%) were called active.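 The calls were made as follows: active = spots per cell inhibited over 60%, with over 100 cells counted and total cytoplasm intensity under 500,000; inconclusive = wells with under 100 cells, flagged as likely toxic; inactive = the rest.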 The list comes from a sample in which actives are over-represented; it also holds similar structures and randomly drawn compounds. Entries with a potency or affinity are not part of this list.

Target: G-protein coupled receptor 55 (Homo sapiens) (UniProt Q9Y2T6)
Assay: GPR55 antagonists blocking LPI-driven arrestin recruitment, primary screen, imaging, U2OS, beta-arrestin-GFP, LPI agonist (AID 2013);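 also: U2OS cells stably carrying GPR55 and arrestin-GFP stimulated by 5 µM LPI near EC80; imaged beta-arrestin-GFP aggregate spots per cell after agonist stimulation; plate controls were LPI-stimulated DMSO wells for no effect and DMSO wells without LPI for full effect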
Conditions: U2OS GPR55 beta-arrestin-GFP translocation imaging, LPI antagonism; at 10 µM; hits give high values

Sequence of G-protein coupled receptor 55 (Homo sapiens) (Q9Y2T6 whole entry, looked up): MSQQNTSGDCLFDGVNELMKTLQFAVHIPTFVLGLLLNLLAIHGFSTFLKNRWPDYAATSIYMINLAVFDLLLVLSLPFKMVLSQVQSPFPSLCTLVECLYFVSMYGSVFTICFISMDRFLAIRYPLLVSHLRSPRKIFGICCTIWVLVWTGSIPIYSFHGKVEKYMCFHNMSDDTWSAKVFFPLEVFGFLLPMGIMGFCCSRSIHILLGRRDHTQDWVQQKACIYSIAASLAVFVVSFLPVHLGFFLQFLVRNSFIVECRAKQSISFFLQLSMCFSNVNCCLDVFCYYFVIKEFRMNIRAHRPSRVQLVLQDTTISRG

Structure (SMILES)	inhibition
NNP(=O)(CC(=O)c1ccccc1)c1ccccc1 (stereo not given)	-7% (inactive)
C/C(=N\Nc1ccccc1)c1c(O)[nH]c(=O)[nH]c1=O	-0.7% (inactive)
C=CCOc1ccc(CC2C(=O)N(C)C(=O)N(C)C2=O)cc1	11.7% (inactive)
CCOC(=O)C(O)(c1ccc(N(CC)C(=O)COc2ccccc2)cc1)C(F)(F)F (stereo not given)	7.2% (inactive)
O=C1NC(=O)N(CCc2ccc(F)cc2)C(=O)/C1=C/c1ccco1	95.4% (active)
O=C1NC(=O)N(CCc2ccc(F)cc2)C(=O)/C1=C/c1cccs1	84.1% (inactive)
C#C[C@@]1(O)CCC2C3CCC4=C/C(=N/OCC(=O)NC(C(=O)NC(CC(C)C)C(=O)O)C(C)C)CC[C@]4(C)C3CC[C@@]21C (stereo not given in full)	13.1% (inactive)
CCOC(=O)c1cc(C(O)(C(=O)OC)C(F)(F)F)c(/N=C/N(C)C)o1 (stereo not given)	14.3% (inactive)
COc1ccccc1-n1c(-c2ccccc2)nc2ccccc2c1=O	-1.7% (inactive)
O=c1[nH]c(=O)n(-c2cccc(F)c2)c(O)c1/C=C1\C=Nc2ccccc21	8.8% (inactive)
COC(=O)C1=Nc2ccccc2/C1=C\c1c(O)n(-c2ccc(Br)cc2)c(=O)[nH]c1=O	0.3% (inactive)
Cn1ncnc2c(=O)n(C)c(=O)nc1-2	79.3% (active)
Cc1cc(C)nc(-n2c(C)nc3cc(Cl)ccc3c2=O)c1	14.5% (inactive)
CCn1nc(-c2ccccc2)nc2c(=O)n(C)c(=O)nc1-2	18.7% (inactive)
Cc1cc(OCC(=O)N[C@@H](Cc2ccccc2)C(=O)O)c2c3c(c(=O)oc2c1)CCC3	1.6% (inactive)
O=C(O)c1cccc2c1NC(C(=O)O)C1CC(Sc3ccccc3[N+](=O)[O-])C(Cl)C21 (stereo not given)	17.5% (inactive)
CC12CCC3C(CC=C4CC(O)CCC43C)C1C/C(=C\c1ccccc1F)C2=O (stereo not given)	1.4% (inactive)
O=C1NC(=O)N(Cc2ccccc2)C(=O)/C1=C\c1ccco1	22.2% (inactive)

Structure (SMILES)	inhibition
CN(Cc1ccccc1)C(=O)CN1CCCC1=O	-7.6% (inactive)
CN1CCN(c2nc(N(C)C)oc(=O)c2C#N)CC1	2.9% (inactive)
Cc1nc2c(=O)n(C)c(=O)nc-2n(C)n1	23.5% (inactive)
O=S(=O)(c1ccc(O)cc1)c1ccc(O)cc1	11% (inactive)
O=S(=O)(NC1CCCC1)OCC(Cl)(Cl)Cl	0.6% (inactive)
CCCc1nc2ccccc2c(=O)n1-c1ccc(OC)cc1	12.2% (inactive)
CCc1cc(=O)oc2cc(OCC(=O)N3C[C@H]4C[C@@H](C3)c3cccc(=O)n3C4)c(Cl)cc12	-10.3% (inactive)
Cc1cccc(-n2c(O)c(/C=C/C=Nc3ccccc3)c(=O)[nH]c2=O)c1	0.7% (inactive)
CC(=O)c1ccc2c(c1)C1C(Cl)C(Sc3ccccc3[N+](=O)[O-])CC1C(C(=O)O)N2 (stereo not given)	21.4% (inactive)
COC(=O)C1=Nc2ccccc2/C1=C\c1c(O)n(-c2ccc(OC)cc2)c(=O)[nH]c1=O	-7.2% (inactive)
Cc1cccc(-n2c(O)c(/C=C3/C(c4ccccc4)=Nc4ccccc43)c(=O)[nH]c2=O)c1	74.4% (active)
O=c1[nH]c(=O)n(-c2ccccc2F)c(O)c1/C=C1\C=Nc2ccccc21	21.1% (inactive)
O=c1[nH]c(=O)n(-c2ccccc2)c(O)c1/C=C1/C(c2ccccc2)=Nc2ccccc21	68.8% (active)
CC1=Nc2ccccc2/C1=C/c1c(O)n(C)c(=O)[nH]c1=O	1.1% (inactive)
Oc1ccc(C(=C(Cl)Cl)c2ccc(O)cc2)cc1	94.8% (active)
Cc1ccc2c(c1Cl)NC(C(=O)O)C1CC(Sc3ccccc3[N+](=O)[O-])C(Cl)C21 (stereo not given)	70.4% (active)
Cc1ccccc1-n1c(O)c(/C=C2/C(c3ccccc3)=Nc3ccccc32)c(=O)[nH]c1=O	83% (active)
